Sampled rows, rich in hits. Any-hit rate of the full collection: about 3.8%.
ATXN2 expr inh: reduces ATXN2 reporter expression in HEK-293 cells. Potency, µM (series often up to 57 µM), for inactives: at the highest dose activity change, negative = inhibition, usual class: inhibitors. 0.72% of 360,000 active. HEK-293 ATXN2-luciferase reporter, luminescence, 24 h. AID 1745845; also: % is scaled to controls: 0 for no effect and ±100 for the full control effect; nearly all actives have a fitted effect of over 55% in size
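qHTS (up to 57 uM final) was run with 24 h compound exposure of reporter cells at 37 °C. Each well was multiplexed: SteadyGlo luminescence measured ATXN2-luciferase expression after a fluorogenic Gly-Phe-AFC viability readout (25 uM final).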
S2 tox: reduces viability in counter-screen for ATXN expression inhibitors; AID 651635; Potency, µM (top dose mostly 56.7 µM), most hits filed as cytotoxic; S2 cells (HEK-293 line with an ATXN2-luciferase reporter) viability, CellTiter-Fluor protease fluorescence, 24 h; 0.49% of 400,000 active; also: nearly all actives have a fitted effect of over 40% in size
TGFb inhibitor: blocks TGF-b signaling | HepG2 CAGA-GFP TGF-b/SMAD3 reporter, GFP fluorescence, 18 h; TGF-beta stimulated, 500 pg/mL final | Potency, µM (series often up to 46.1 µM), without a hit: at the highest dose activity, negative = inhibition, hits mostly inhibitors | 1.2% of 410,000 active | AID 588855; also: % is scaled to controls: 0 for no effect and ±100 for the full control effect; nearly all actives have a fitted effect of over 65% in size
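First, reporter cells (HEPG2 CAGA-GFP) rested 2 h at 37 degrees C. Next, compounds were pinned in and TGF-beta added to 500 pg/mL final. After 18 h, GFP was imaged per cell and summed per well.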
HT1080 IDH1KD tx: toxicity to HT-1080 IDH1 knockdown cells (counter line); HT-1080 IDH1 knockdown viability, ATP luminescence, 48 h; 2% of 360,000 active; Potency, µM (titrated, usually from 46.1 µM), without a hit: top-dose activity, negative = toxicity, most hits filed as cytotoxic;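 also: 0% = DMSO wells and -100% = cell-free medium wells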
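Knockdown cells (IDH1KD HT-1080) received compounds 2 h after plating at 750 cells/well and were kept 48 h at 37 °C in 5% FBS RPMI. A CellTiter-Glo luminescence read gave % activity for curve fitting.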
HepG2 tox: HepG2 cytotoxicity, counter-screen for TGF-b inhibitors; HepG2 CAGA-GFP viability, ATP luminescence, 18 h; Potency, µM (doses to about 46.1 µM), without a hit: top-dose activity change, negative = cytotoxicity, usual class: cytotoxic; 0.76% of 410,000 active
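HepG2 CAGA-GFP cells (1000/well, DMEM with 1% FBS) received compound, then TGF-beta at 500 pg/mL final, and were incubated 18 hours at 37 degrees C. Viability was read by CellTiter-Glo luminescence. Media-only wells were set as complete cell-killing and DMSO as no toxicity.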
HT1080-NT tox: kills 2HG-producing HT-1080-NT fibrosarcoma cells; HT-1080-NT fibrosarcoma viability, CellTiter-Glo ATP luminescence, 48 h; Potency, µM (titrated, usually from 46.1 µM), for inactives: top-dose activity, negative = less viability, most hits filed as cytotoxic; 1.6% of 360,000 active;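 also: NT is the 2HG producing partner of a matched IDH1 knockdown line; 0% = DMSO-treated cells and -100% = media-only wells without cells; nearly all actives have a fitted effect of over 55% in size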
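Compounds were tested in concentration-response format on HT-1080-NT cells for 48 hours at 37 degrees C. Cell viability came from CellTiter-Glo luminescence; curves were classified by r2, response magnitude and activity.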
* hit, by the source's call; i = inactive; ? = inconclusive; . = no result shown. Calls follow the shape of the dose curve; as a rule, active = well fitted curve in the direction sought with a large enough effect; inconclusive = small, poorly fitted or top-dose-only effect, or another doubt; inactive = no such curve, though single readings can be large; an effect the other way counts as inactive or inconclusive. Potency is read from the fitted curve at half-maximal effect.

SMILES	ATXN2 expr inh	S2 tox	TGFb inhibitor	HT1080 IDH1KD tx	HepG2 tox	HT1080-NT tox
Cc1ccc(NC(=O)c2sc(Cl)nc2C)c(C)c1	-1%	i	3%	15%	44%	14%
CN1CCN(c2ccc(NC(=O)c3ccc(Oc4ccccc4)cc3)cc2)CC1	-22%	i	?	?	-31%	15µM*
O=C(Nc1ccc2c(c1)OCCO2)c1cc(-c2ccccc2)nc2ccccc12	-21%	i	4%	-25%	-39%	-17%
CC(CC(=O)Nc1ccc(Cl)c(S(=O)(=O)N2CCOCC2)c1)c1ccccc1 (stereo not drawn)	-29%	?	?	-13%	0%	18µM*
O=C(Cn1sc2ccccc2c1=O)NC12CC3CC(CC(C3)C1)C2	-33%	?	?	?	5.6µM*	-9%
CCN1CCOC(=O)C1CC(=O)Nc1cc(C)cc(C)c1 (stereo not drawn)	28%	i	-20%	.	-9%	.
Cc1cccc(NC(=S)N=Nc2c(O)n(CN3CCOCC3)c3ccccc23)c1C	.	.	2.2µM*	-25%	-53%	-13%
COc1ccc(/C=N/NC(=O)c2[nH]c3ccc(Cl)cc3c2-c2ccccc2)c(C(=O)O)c1OC	?	.	?	?	-21%	-25%
COc1ccc(/C=N/NC(=O)c2[nH]c3ccc(Br)cc3c2-c2ccccc2)c(C(=O)O)c1OC	-16%	i	-28%	23µM*	-9%	23µM*
Cc1c(C(=O)N/N=C/c2ccccc2)[nH]c2ccc(Cl)cc12	.	?	?	15µM*	-31%	18µM*
CCCCn1nnnc1C(c1cc2ccccc2o1)N(CCN(C)C)Cc1ccccc1 (stereo not drawn)	32µM*	.	.	21µM*	.	18µM*
CC(C)(C)c1ccc(NC(=O)CSc2nnc3scc(-c4ccccc4)n23)cc1	?	?	-23%	.	-36%	.
Cc1cc(C(O)c2ncc(-c3ccc(Oc4ccccc4)cc3)[nH]2)ccc1F (stereo not drawn)	?	?	?	10µM*	-102%	18µM*
O=S(=O)(c1ccc(Cl)cc1)N1CCCc2ccccc21	7%	i	-18%	1%	-13%	3%
COc1ccc([C@H]2CC(=O)C=C(c3c(OC)cccc3OC)C2)cc1	-17%	i	-6%	5.8µM*	-20%	4.6µM*
Cc1ccc(-c2noc(-c3ccc(N4CCN(C)CC4)c([N+](=O)[O-])c3)n2)cc1	18%	i	-28%	.	-24%	.
CCCC(=O)OCCNc1cc(SCc2ccco2)c2nonc2c1[N+](=O)[O-]	-35%	i	28%	23µM*	5%	?
CC1=CC(C)(C)N2C(=O)C(=Nc3ccc(O)cc3)c3cccc1c32	?	.	13µM*	26µM*	-97%	16µM*
CC1(C)CC2CC(C)(CN2S(=O)(=O)c2cccc(C(=O)O)c2)C1 (stereo not drawn)	9%	i	-15%	2%	1%	0%
CCOc1ccc(NCc2cccn2-c2nnc(N3CCC(C(=O)NCCOC)CC3)s2)cc1	.	.	.	.	-4%	.
O=C(CSc1oc(-c2ccccc2)nc1S(=O)(=O)c1ccc(Br)cc1)c1ccccc1	8%	i	-22%	.	-2%	.
Cc1cccc(Nc2nc(-c3cccs3)cs2)n1	108%	i	13µM*	-28%	-19%	-18%
C/C(=N\Nc1ccccc1)c1c(O)cc(C)oc1=O	-28%	i	3%	12µM*	-9%	?
Clc1cccc2c1Sc1ccccc1CC2N1CCNCC1 (stereo not drawn)	?	?	?	18µM*	-110%	23µM*

Assay outcomes from PubChem BioAssay.
